In PubChem BioAssay AID1159580 (chemical genetic matrix, 2015):
In all, about 5,500 compounds went through this assay and about 2,000 (36%) were called active. Inconclusive results (about 18%) are left out. Cut-off read from the data, not from the text of the source: active = normalized growth mostly below about 0.91 (no sharp cut-off); inconclusive = no clear call, values can overlap the other calls; inactive = mostly above about 0.92. The list shows a part of the results.

Test: chemical genetic growth profiling, strain panel (AID 1159580);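 note: tested at 20 µM; growth read once vehicle control cultures reached saturation at 30 °C; 1 = growth at the plate median or of vehicle wells; lower values mean less growth of the strain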
Settings: growth OD

Measured: normalized growth

COc1ccc(C[C@H]2NC[C@H](O)[C@H]2OC(C)=O)cc1
active: S. cerevisiae deletion strains, locus YKL160W, strain elf1, hits give low values 0.776 | S. cerevisiae deletion strains, locus YKL190W, strain CNB1, hits give low values 0.206 | S. cerevisiae deletion strains, locus YKR001C, strain vps1, hits give low values 0.367 | S. cerevisiae deletion strains, locus YLL001W, strain dnm1, hits give low values 0.884 | S. cerevisiae deletion strains, locus YLL026W, hits give low values 0.807 | S. cerevisiae deletion strains, locus YLR027C, strain aat2, hits give low values 0.659 | S. cerevisiae deletion strains, locus YLR039C, strain RIC1, hits give low values 0.567 | S. cerevisiae deletion strains, locus YLR058C, strain SHM2, hits give low values 0.61 | S. cerevisiae deletion strains, locus YLR221C, strain rsa3, hits give low values 0.853 | S. cerevisiae deletion strains, locus YLR258W, strain gsy2, hits give low values 0.734 | S. cerevisiae deletion strains, locus YLR262C, strain YPT6 (second series), hits give low values 0.769 | S. cerevisiae deletion strains, locus YLR262C, strain YPT6, hits give low values 0.386 | S. cerevisiae deletion strains, locus YLR268W, strain sec22, hits give low values 0.854 | S. cerevisiae deletion strains, locus YLR330W, strain CHS5, hits give low values 0.87 | S. cerevisiae deletion strains, locus YLR342W, strain FKS1 (second series), hits give low values 0.126 | S. cerevisiae deletion strains, locus YLR342W, strain FKS1, hits give low values 0.412 | S. cerevisiae deletion strains, locus YLR357W, strain rsc2, hits give low values 0.826 | S. cerevisiae deletion strains, locus YLR370C, strain arc18, hits give low values 0.877 | S. cerevisiae deletion strains, locus YLR371W, strain rom2, hits give low values 0.728 | S. cerevisiae deletion strains, locus YLR418C, strain cdc73, hits give low values 0.28 | S. cerevisiae deletion strains, locus YML016C, strain PPZ1, hits give low values 0.625 | S. cerevisiae deletion strains, locus YML032C, strain rad52, hits give low values 0.868 | S. cerevisiae deletion strains, locus YMR058W, strain fet3, hits give low values 0.891 | S. cerevisiae deletion strains, locus YMR125W, strain sto1, hits give low values 0.862 | S. cerevisiae deletion strains, locus YMR205C, strain PFK2, hits give low values 0.692 | S. cerevisiae deletion strains, locus YMR223W, strain ubp8, hits give low values 0.723 | S. cerevisiae deletion strains, locus YMR231W, strain pep5, hits give low values 0.752 | S. cerevisiae deletion strains, locus YMR263W, strain SAP30, hits give low values 0.852 | S. cerevisiae deletion strains, locus YMR307W, strain GAS1, hits give low values 0.237 | S. cerevisiae deletion strains, locus YNL067W, strain RPL9B, hits give low values 0.663 | S. cerevisiae deletion strains, locus YNL128W, strain TEP1, hits give low values 0.353 | S. cerevisiae deletion strains, locus YNL153C, strain GIM3, hits give low values 0.62 | S. cerevisiae deletion strains, locus YNL209W, strain ssb2, hits give low values 0.74 | S. cerevisiae deletion strains, locus YNL233W, strain BNI4, hits give low values 0.582 | S. cerevisiae deletion strains, locus YNL248C, strain rpa49, hits give low values 0.745 | S. cerevisiae deletion strains, locus YNL307C, strain MCK1, hits give low values 0.496 | S. cerevisiae deletion strains, locus YNL322C, strain KRE1, hits give low values 0.0901 | S. cerevisiae deletion strains, locus YNR052C, strain pop2, hits give low values 0.448 | S. cerevisiae deletion strains, locus YOL006C, strain TOP1, hits give low values 0.0919 | S. cerevisiae deletion strains, locus YOL012C, strain htz1 2.18 [resistant] | S. cerevisiae deletion strains, locus YOL147C, strain pex11, hits give low values 0.884 | S. cerevisiae deletion strains, locus YOR001W, strain rrp6, hits give low values 0.891 | S. cerevisiae deletion strains, locus YOR061W, strain CKA2, hits give low values 0.624 | S. cerevisiae deletion strains, locus YOR070C, strain gyp1, hits give low values 0.775 | S. cerevisiae deletion strains, locus YOR083W, strain WHI5, hits give low values 0.657 | S. cerevisiae deletion strains, locus YOR106W, strain vam3, hits give low values 0.345 | S. cerevisiae deletion strains, locus YOR136W, strain idh2, hits give low values 0.914 | S. cerevisiae deletion strains, locus YOR184W, strain ser1, hits give low values 0.463 | S. cerevisiae deletion strains, locus YOR265W, strain rbl2, hits give low values 0.851 | S. cerevisiae deletion strains, locus YOR270C, strain vph1, hits give low values 0.354 | S. cerevisiae deletion strains, locus YOR290C, strain snf2, hits give low values 0.763 | S. cerevisiae deletion strains, locus YPL051W, strain arl3, hits give low values 0.738 | S. cerevisiae deletion strains, locus YPL055C, strain LGE1, hits give low values 0.0822 | S. cerevisiae deletion strains, locus YPL241C, strain CIN2, hits give low values 0.652 | S. cerevisiae deletion strains, locus YPR163C, strain tif3, hits give low values 0.718 | S. cerevisiae deletion strains, locus YPR167C, strain met16, hits give low values 0.807 | S. cerevisiae deletion strains, strain wtn01, hits give low values 0.301 | S. cerevisiae strains, strain wild type, hits give low values 0.117
inactive: S. cerevisiae deletion strains, locus YKL009W, strain mrt4, hits give low values 0.966 | S. cerevisiae deletion strains, locus YKL068W, hits give low values 0.998 | S. cerevisiae deletion strains, locus YKL085W, strain MDH1 (second series), hits give low values 1.01 | S. cerevisiae deletion strains, locus YKL085W, strain MDH1, hits give low values 1.01 | S. cerevisiae deletion strains, locus YKR026C, strain gcn3, hits give low values 0.985 | S. cerevisiae deletion strains, locus YKR091W, strain srl3, hits give low values 1 | S. cerevisiae deletion strains, locus YLL041C, strain sdh2, hits give low values 0.986 | S. cerevisiae deletion strains, locus YLR102C, strain apc9, hits give low values 1.01 | S. cerevisiae deletion strains, locus YLR113W, strain HOG1, hits give low values 0.977 | S. cerevisiae deletion strains, locus YLR320W, strain mms22, hits give low values 0.957 | S. cerevisiae deletion strains, locus YLR384C, strain iki3, hits give low values 1 | S. cerevisiae deletion strains, locus YML120C, strain ndi1, hits give low values 0.98 | S. cerevisiae deletion strains, locus YML124C, strain tub3, hits give low values 0.988 | S. cerevisiae deletion strains, locus YMR078C, strain ctf18, hits give low values 1.02 | S. cerevisiae deletion strains, locus YMR129W, hits give low values 0.961 | S. cerevisiae deletion strains, locus YNL071W, strain lat1, hits give low values 0.975 | S. cerevisiae deletion strains, locus YNL183C, strain NPR1, hits give low values 0.97 | S. cerevisiae deletion strains, locus YNL250W, strain rad50, hits give low values 0.986 | S. cerevisiae deletion strains, locus YNL271C, strain bni1, hits give low values 0.995 | S. cerevisiae deletion strains, locus YNL298W, strain CLA4, hits give low values 0.98 | S. cerevisiae deletion strains, locus YNL322C, strain KRE1 (second series), hits give low values 1.01 | S. cerevisiae deletion strains, locus YNR049C, strain mso1, hits give low values 1 | S. cerevisiae deletion strains, locus YOR069W, strain VPS5, hits give low values 0.973 | S. cerevisiae deletion strains, locus YOR080W, strain dia2, hits give low values 0.952 | S. cerevisiae deletion strains, locus YOR144C, strain elg1, hits give low values 1.01 | S. cerevisiae deletion strains, locus YOR231W, strain MKK1, hits give low values 0.954 | S. cerevisiae deletion strains, locus YOR316C, strain cot1, hits give low values 0.993 | S. cerevisiae deletion strains, locus YPL078C, strain atp4, hits give low values 0.919 | S. cerevisiae deletion strains, locus YPL106C, strain sse1, hits give low values 0.873 | S. cerevisiae deletion strains, locus YPL240C, strain hsp82, hits give low values 0.942 | S. cerevisiae deletion strains, locus YPL256C, strain CLN2, hits give low values 0.947 | S. cerevisiae deletion strains, locus YPR119W, strain clb2, hits give low values 1.07 | S. cerevisiae deletion strains, locus YPR141C, strain kar3, hits give low values 0.986
